DAX1 inh-1: inhibitors of DAX1 repression of SF-1 activated StAR promoter; HEK293T StAR-luciferase reporter, SF-1/DAX-1 repression relief; inhibition, % at 6.8 µM; 370,000 tested, 1.1% active;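 active means inhibition above the mean over all tested compounds plus 3 SD, cut at about 3.6% in these data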;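 further: 0% = DAX-1 cells with DMSO and 100% = cells lacking DAX-1 with DMSO; higher inhibition means more luminescence from relief of DAX-1 repression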
FXN GAA850 act: frataxin GAA850 promoter activation; 360,000 tested, 0.56% active; AID 540364; activation, % at 6 µM; HEK293 lucGAA850 FXN promoter luciferase reporter, 24 h; percent of 10 µM SAHA response;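 active means activation above the average of all compounds screened plus 3 SD, cutoff fixed separately per campaign, cut at about 7.5% in these data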;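 further: 0% = DMSO wells and 100% = 10 µM SAHA wells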
hgDAF-12 ag: hgDAF-12 agonism, primary luciferase screen; AID 687014; HEK293 GAL4-hgDAF12 UAS-luciferase reporter, agonist luminescence; normalized to butyrate control; 370,000 tested, 1.8% active; activation, % at 6.8 µM;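 active means activation above a cutoff set at the mean of all screened compounds plus 3 SD, cut at about 10% in these data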;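 further: 0% = DMSO wells and 100% = sodium butyrate wells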
hcDAF12 agonist: H. contortus DAF-12 activation, primary screen | HEK293 hcDAF-12 lit1-tk-luc reporter, luminescence; 0% DMSO, 100% Δ7-dafachronic acid | activation, % at 6.8 µM | 370,000 tested, 1.4% active;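 active means activation above the mean of all tested compounds plus 3 SD, cut at about 5.5% in these data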;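 further: 100% = response to 3 µM Δ7-dafachronic acid high control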
DAX1 inh-2: inhibits human nuclear receptor DAX1 | P51843 | HEK293 Gal4-DAX1 luciferase reporter, luminescence | inhibition, % at 6.75 µM | 340,000 tested, 0.99% active | AID 504766;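 active means inhibition above the mean over all tested compounds plus 3 SD, cut at about 4.2% in these data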;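 further: 0% = DAX1-transfected cells with DMSO and 100% = empty-vector control cells with DMSO; inhibition shows as a rise in luminescence from relieved DAX1 repression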
Target sequence (P51843 207-470 limits assumed): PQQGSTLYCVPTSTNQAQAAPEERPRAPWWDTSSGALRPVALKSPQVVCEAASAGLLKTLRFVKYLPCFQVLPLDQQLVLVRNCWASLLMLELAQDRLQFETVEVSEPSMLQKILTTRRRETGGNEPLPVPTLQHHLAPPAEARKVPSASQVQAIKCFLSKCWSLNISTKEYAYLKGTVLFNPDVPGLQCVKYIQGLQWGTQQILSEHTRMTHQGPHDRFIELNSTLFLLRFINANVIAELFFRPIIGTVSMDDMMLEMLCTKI
ssDAF12 agonist: activates DAF-12 receptor from parasite S. stercoralis. HEK293 ssDAF-12/GRIP1 lit1-tk-luc reporter, luminescence; % of 3 µM dafachronic acid response. activation, % at 6.8 µM. 370,000 tested, 1% active;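 active means activation above the mean over all tested compounds plus 3 SD, cut at about 0.9% in these data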;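 further: 0% = DMSO-only wells and 100% = 3 µM delta7-dafachronic acid wells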
Active calls of the source: *; x = no result shown. In the library only some 4.5% were active in any assay of this set; here they are far more common.

SMILES	DAX1 inh-1	FXN GAA850 act	hgDAF-12 ag	hcDAF12 agonist	DAX1 inh-2	ssDAF12 agonist
COC(=O)C1=C(C)N(C)C(=NCc2cc(OC)c(OC)c(OC)c2)NC1c1ccc(C(F)(F)F)cc1 (stereo not drawn)	1	x	-2	-2	x	-1
CC(C)c1ccc(S(=O)(=O)N2CCN(C(=O)C3CCCCC3)CC2)cc1	-2	-2	-4	5.8*	0	-2
COc1cc(-c2coc3c(C(=O)Nc4ccc(C(C)C)cc4)cccc23)ccc1O	4.0*	1	6	5.6*	x	0.9*
O=C(N/N=C/c1ccc(OC(=O)c2ccccc2Br)cc1)c1ccccn1	5.8*	5	10	5	1	0
O=C(N/N=C/c1ccc(F)cc1)c1ccccc1	3	4	13*	3	5.2*	0
COC(=O)[C@]12C[C@H](CC(=O)N3CCN(C(=O)c4ccco4)CC3)C(=O)N(Cc3ccc(Cl)cc3Cl)C1=C[C@H](C1CCCC1)O[C@@H]2C	1	x	-2	-1	x	-1
Nc1ccc(-c2nc3cc(N)ccc3o2)cc1	2	4	11*	4	1	-1
COc1ccc(Nc2nc(C)cc(C)c2C(N)=O)cc1	0	2	3	1	2	0
CCCCCCN1C[C@H](O)[C@@H](n2cc(COC(=O)c3ccccc3)nn2)C[C@@H]1c1ccccc1	0	0	1	-1	0	-1
CCN1CCN(c2ccc(S(=O)(=O)N3CCOCC3)cc2NC(=O)c2cc(F)c(F)c(F)c2F)CC1	0	0	-1	-1	-1	-1
CC(C)(C)Nc1nc(NCc2cccnc2)nc(N2CCOCC2)n1	1	0	-1	-1	5.9*	-1
CC1CCCCN1C(=O)CSc1nnc(-c2cccs2)o1 (stereo not drawn)	1	6	7	4	0	0
Cc1cccc2nc(CSc3ccc(Cl)cc3)cn12	4.2*	7	12*	2	2	-1
COc1ccccc1CC(=O)Nc1cc(Cl)ccc1O	0	0	-1	4	-1	-2
COc1ccc(C(=O)COC(=O)c2cccs2)cc1	3.7*	5	11*	2	2	0
CC(=O)N1c2ccc(S(=O)(=O)N3CCCCC3)cc2CC1C(=O)Nc1ccc(F)cc1C (stereo not drawn)	0	0	1	1	0	0
O=C(OC12CCCN(C1)/C(=C/c1cccc(Cl)c1)C2)c1ccno1 (stereo not drawn)	0	x	3	-1	x	-1
C=CCn1c(SCc2ccc(F)cc2)nc2c1c(=O)[nH]c(=O)n2C	0	23*	-3	0	1	-1
CN(Cc1nc2ccccc2c(=O)[nH]1)C(=O)c1ccc(S(=O)(=O)N(C)C)cc1	0	5	0	-3	1	-1
O=C(Nc1ccc(Cl)c(Cl)c1)c1ccncc1	-1	3	7	0	-1	-1
O=C(N[C@@H]1C[C@@H]2O[C@@H](CO)CC[C@@H]2O[C@@H]1CCc1ccc(-c2cccnc2)cc1)c1cccc(F)c1	-2	x	4	-1	x	-2
CCC(CO)Nc1cccc2c1S(=O)(=O)N(Cc1cn(Cc3ccc(Cl)cc3)nn1)Cc1ccccc1O2 (stereo not drawn)	-1	x	-1	-3	x	-2
Cc1ccccc1NC(=O)CSc1nc2ccccc2o1	0	1	11*	-1	0	-1
CC(=O)N1N=C(c2ccc(Br)cc2)OC12CCCC2	1	3	0	-1	4.4*	-2
Cc1cc(C(=O)CSc2nnc(-c3ccccc3F)o2)c(C)n1Cc1cccs1	0	1	0	1	-2	-1
SMILES	DAX1 inh-1	FXN GAA850 act	hgDAF-12 ag	hcDAF12 agonist	DAX1 inh-2	ssDAF12 agonist
O=C(Nc1nc2ncccn2c1-c1ccc(F)c(F)c1)C1CC1	0	x	4	-1	x	-1
Cc1ccc2c(c1)N(CC(=O)NCCCN1C(C)CCCC1C)C(=O)c1cccnc1O2 (stereo not drawn)	0	-1	-2	0	4.8*	-1
COc1ccc(C(=O)NCC2CCN(C(=O)C(=O)c3cc4ccccc4o3)CC2)cc1	0	x	1	0	x	0
CCC(/C=C1\Sc2ccc(OC)cc2N1CC)=C\c1sc2ccc(OC)cc2[n+]1CCCS(=O)(=O)[O-]	0	-1	0	-1	0	5.6*
CC(C)C[C@H]1COc2ccc(Cl)cc2S(=O)(=O)N1Cc1cn(Cc2ccc(C(F)(F)F)cc2)nn1	0	x	-1	0	x	-1
O=C(N/N=C/c1cc([N+](=O)[O-])ccc1O)C12CC3CC(CC(C3)C1)C2	0	-1	0	-1	4.2*	-2
CCN(CC)C(=O)CC[C@@H]1CC[C@]2(CCCN(S(=O)(=O)c3ccccc3)C2)O1	2	x	-3	-3	x	-1
OC(c1nc2ccccc2[nH]1)C(O)c1nc2ccccc2[nH]1 (stereo not drawn)	0	1	0	2	3	-1
COc1ccc(NC(=O)c2cc(-c3ccccc3Cl)no2)cc1	0	1	2	0	0	-1
O=C(N/N=C/c1ccc(O)cc1)c1cc(C23CC4CC(CC(C4)C2)C3)[nH]n1	1	-1	1	-1	-1	1.0*
COCCCNC(=S)NNC(=O)C1CC1c1ccc(C(C)(C)C)cc1 (stereo not drawn)	0	0	3	0	5.2*	-2
CC(C)C(=O)NNc1nc2ccccc2s1	1	7	9	6.2*	0	-1
Cc1c(C)n2c(SCC(=O)N3CCCCC3)nnc2[nH]c1=O	4	0	0	0	1	-1
CCOC(=O)N1CCN(C(=O)c2cc3c(s2)-c2c(C)cccc2OC3)CC1	0	2	-2	-1	1	-1
COc1ccccc1OCCSc1nnnn1-c1ccc(C)cc1	1	1	4	-2	0	-1
Cc1nnc(NC(=O)COc2ccc3c(C)cc(=O)oc3c2)s1	1	1	-1	2	-1	-1
COc1ccc(C(=O)CCNc2cccc(Cl)c2)cc1	1	3	5	2	1	-1
Cc1ccc(S(=O)(=O)Nc2ccc(S(=O)(=O)Nc3cc(C)nc(C)n3)cc2)cc1	2	-2	3	2	1	-1
Nc1ccc2nc(Cc3ccccc3)[nH]c2c1	0	2	-3	1	4.6*	-1
CC(C)N1C(=O)CN(C2CCCCCC2)C(=O)C1c1ccccc1F (stereo not drawn)	1	6	11*	1	3	-1
CCOC(=O)C1=C(C)Nc2nc(C)nn2C1c1ccc(OC)c(OC)c1 (stereo not drawn)	0	1	2	1	4.6*	-1
CCOc1cc(C(=O)Nc2cccc(C(C)=O)c2)ccc1OCC(=O)N1CCCCC1	0	1	-1	-2	1	-1
O=C(Nc1ccc(Cl)cc1)NC1CCCCC1	2	4	10	2	2	-1
Cc1cc(-n2c(C)cc(C(=O)CN3C(=O)NC4(CCCC4)C3=O)c2C)no1	0	-2	2	0	5.9*	-2

Screens as filed in PubChem.
